Experimental data from PubChem BioAssay AID837 (The Scripps Research Institute Molecular Screening Center, 2007).
Calls of active or inactive are those of the source.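 How the source made its calls: active means relative FRET score above 0.01, or acceptor fluorescence over 30% below the sample-well median; inactive means the rest.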

Molecular target: Protein Rev (Human immunodeficiency virus type 1 group M subtype B (isolate WMJ22)) (UniProt P05866)
Experiment: HIV-1 Rev-RRE binding inhibitors, retest, confirmation, biochemical, FRET, acceptor and relative FRET calls (AID 837);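 further: relative FRET combines rise in Cy5 acceptor with fall in fluorescein donor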
Conditions: Fl-Rev peptide / Cy5-RRE RNA FRET, 1536-well; at 8 µM

Chain of Protein Rev (Human immunodeficiency virus type 1 group M subtype B (isolate WMJ22)) (P05866 whole entry, looked up): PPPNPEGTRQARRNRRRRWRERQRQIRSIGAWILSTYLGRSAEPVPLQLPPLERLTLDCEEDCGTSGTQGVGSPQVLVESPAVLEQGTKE

SMILES	outcome
N=c1c2c(n(Cc3ccc(F)cc3)c3c1CCC3)CCC2	inactive
CC[n+]1c(/C=C/Nc2ccccc2)oc2ccccc21	active; fluoresces like the donor
CCCn1c(=N)c(C(=O)NCc2ccc3c(c2)OCO3)cc2c(=O)n3cccc(C)c3nc21	inactive
O=c1[nH]c(Nc2ccc(F)cc2)cc2ccccc12	inactive
CC(C)COc1ccc(Cc2cnc(N)nc2N)cc1	active
CC(C)c1ccc(CNCc2ccccc2)cc1	inactive
O=C(c1cccc(F)c1)N1CCN(c2cccc(Cl)c2)CC1	inactive
CC(C)(c1ccccc1)c1ccc(OCCCNCCO)cc1	inactive
NCCCC(=O)N1c2ccccc2Sc2ccccc21	active
O=C(O)c1ccc2c(c1)[C@@H]1C=CC[C@@H]1[C@H](c1ccccn1)N2	inactive; quenches the donor
COc1ccccc1NC1=NC(c2ccc(Cl)cc2)N=C(N)N1 (centres undefined)	active
CN1CCc2c(sc3c2C(=O)NC(c2cn(Cc4ccccc4)c4ccccc24)N3)C1 (centres undefined)	inactive
O=C(NCc1cccs1)c1cc2c(s1)CCCC2	inactive
Cc1nc(Nc2ccncc2)c2oc3ccccc3c2n1	active
CCN1CCCC1CNC(=O)c1c(O)c2c([nH]c1=O)CCCC2 (centres undefined)	inactive
CC(C)C(C(=O)O)N1C(=O)/C(=C/C=C/c2ccco2)SC1=S (centres undefined)	inactive; quenches the donor
CN=C1c2cc3cc(OC)ccc3n2CCN1Cc1ccccc1	inactive
O=C(Nc1nccs1)c1cc2c(s1)-c1ccccc1OC2	inactive
CCOC(=O)Cn1c(=N)n(CCOc2ccc(OC)cc2)c2ccccc21	inactive
